How the values were obtained:
Assay in all cases: PBM binding z-score (relative to random genomic background probes); higher = stronger binding; sequences stand for … in GC…GCGATTGACAGCGTAGAATGAAGG
[1] = system: FXR:RXRa (NR concentration 270 nM, RXRa partner concentration 90 nM)
Procedure, shortened: (§1)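 Binding buffer was PBS pH 7.4 with 2% milk, 0.02% Triton X-100, 1 mM DTT, 0.2 mg/mL BSA and 0.4 mg/ml salmon testes DNA. In it, ligand-free nuclear receptor dimers were incubated 1 h on custom Agilent 4×180K protein-binding microarrays carrying double-stranded probes. Antibodies against each partner (one per run) detected binding, and z-scores were calculated against random background probes after regression normalization of scanned fluorescence.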

[2] = system: LXRa:RXRa (NR concentration 270 nM, RXRa partner concentration 90 nM)
Procedure, shortened: as §1

[3] = system: LXRa homodimer (NR concentration 270 nM)
Procedure, shortened: as §1

[4] = system: LXRb:RXRa (NR concentration 270 nM, RXRa partner concentration 90 nM)
Procedure, shortened: as §1

[5] = system: LXRb homodimer (NR concentration 270 nM)
Procedure, shortened: as §1

[6] = system: PPARa:RXRa (NR concentration 270 nM, RXRa partner concentration 90 nM)
Procedure, shortened: as §1

[7] = system: PPARg:RXRa (NR concentration 180 nM, RXRa partner concentration 90 nM)
Procedure, shortened: as §1

[8] = system: PPARg:RXRa 270nM:90nM, anti-RXR (NR concentration 270 nM, RXRa partner concentration 90 nM)
Procedure, shortened: as §1

[9] = system: PPARg:RXRa 30nM:10nM, anti-RXR (NR concentration 30 nM, RXRa partner concentration 10 nM)
Procedure, shortened: as §1

[10] = system: PPARg:RXRa 90nM:30nM, anti-RXR (NR concentration 90 nM, RXRa partner concentration 30 nM)
Procedure, shortened: as §1

Sequence	PBM binding z-score [1]	PBM binding z-score [2]	PBM binding z-score [3]	PBM binding z-score [4]	PBM binding z-score [5]	PBM binding z-score [6]	PBM binding z-score [7]	PBM binding z-score [8]	PBM binding z-score [9]	PBM binding z-score [10]
ACTTACGGGTCAACTAGGTTATAGCACGCGTATA	6.74	4.89	0.702	4.49	0.758	5.8	6.09	5.5	2.25	4.51
TATACAGGGTCAAAGGCGAGAGTACGAATGTCGA	7.01	6.18	2.21	4.53	2.51	6.19	7.72	6.81	3.94	6.47
AGAACGAGGGCACGCTGAGTTGATACCAGAGTAG	0.816	0.364	-0.278	0.0367	-0.613	1.76	2.2	1.8	0.433	1.03
CCAGACAGGTGAGGAGGTAACTCAGCCTCGATTA	-0.0226	0.276	0.253	0.35	-0.29	0.831	0.403	0.546	-0.128	0.0478
GCTGCAAGGTCAGGTTGGTCAGCTAACGGGTACG	4.43	2.88	0.0795	2.36	0.0855	3.65	1.36	2.37	0.236	1.42
TCTAGTTGGTCAAAGGTAACACACTCGAAATGCG	1.27	1.4	0.707	1.5	0.561	4	8.12	7.77	6.85	8.85
AGAATGAGGTTATTAAGATCAGGGAATTGCGGTC	1.82	1.51	0.178	1.26	-0.237	2.39	1.44	1.72	0.425	0.999
AGAACGAGAGCACGCTGAGTTGATAGCAGAGTAG	-0.802	-0.854	-0.51	-0.91	-1.27	-0.425	0.523	-0.601	-0.701	-0.842
CCGACTGGGGCAGAAAGGTTACCAAACCATCCGG	0.151	0.796	-0.38	1.02	-0.812	2.22	1.48	2.84	0.501	2.07
CTCGAAAGGTCGGTTGAGGTGGGTATACGGATAA	2.11	1.35	0.0862	1.31	0.332	2.36	0.284	0.726	0.0658	0.243
TCAGATAGGTAAAAGGTGAAAGTCGGTGTGGTAA	2.12	1.87	0.408	2.01	0.00585	4.67	6.03	6.8	6.55	7.29
ATCGTAAGGTCGAAGGTGAGTATACCCACCCGAA	2.6	1.9	-0.314	1.71	0.36	3.41	3.62	3.7	1.42	3.36
GCTACTAGGTCAACTGATGGTCAGCTAAAGCTCG	4.07	3.11	0.488	2.22	0.314	4.47	7.27	6.19	3.31	5.71
CCTATTAGTTGACCATAAGGGCAACCAAAGCTCG	1.06	0.507	0.675	0.965	0.552	0.948	0.604	0.461	0.262	0.51
CGTCCAAGGTCAATGCTTGGTCAGTGAAAGCATT	6.4	4.57	0.472	3.42	0.327	4.9	3.44	4	0.746	2.46
CCTACTTGGCCATTCAGAGGTCATTGATCATATG	3.12	4.37	6.52	4.31	1.21	3.83	0.976	2.46	0.88	1.77
GCAGACAGGTGATACGCAGGTAACTCAGGGTGGC	-0.378	-0.342	-0.563	-0.687	-1.16	-0.129	0.508	-0.512	-0.33	-0.762
ATATGTAGGTGACATCCGGGTCATTCAGGCTATG	2.96	2.62	0.319	2.21	0.147	5.01	6.79	5.7	2.91	5
CCTTACGGGTCACTGACAGGTTATAACATTTGGA	5.58	4.49	0.519	3.76	0.0468	5.18	4.66	4.61	1.74	3.38
CAAACTAGGTCAAGAAGTCAAAGTCCGCTTCCCG	3.65	2.9	0.599	1.94	0.337	4.89	7.74	6.67	4.66	6.22
TCTTGTAGATCAGCAGGTTAAGAATGCTGGCCAA	-0.0205	0.0347	-0.38	0.151	-0.573	0.607	-0.224	1.26	2.68	2.04
GCTGCTAGGTCAACTAATGGTCAGCTAAAGCTCG	3.23	2.87	0.268	2.02	0.0624	3.29	2.45	3.11	0.435	2.19
CCGACTGGGGCATAACGTTACCATAAGCCAGCCC	-0.396	-0.323	-0.401	-0.205	-1.06	0.0712	0.89	0.484	-0.471	0.117
TAGCTTAGGTCAGATCGGGCCAGTATACGCTATA	2	1.41	-0.333	0.69	0.0114	1.96	0.531	0.891	0.0799	0.412

Sequence	PBM binding z-score [1]	PBM binding z-score [2]	PBM binding z-score [3]	PBM binding z-score [4]	PBM binding z-score [5]	PBM binding z-score [6]	PBM binding z-score [7]	PBM binding z-score [8]	PBM binding z-score [9]	PBM binding z-score [10]
CTACCAAGGTGAACAAGGTCGGTGATTACTATTC	0.778	0.251	-0.361	0.578	-0.54	1.69	0.819	0.753	-0.269	0.288
TCTAGGTGGTCAAAGGTCACACACTCGAAATGCG	6.45	5.79	3.73	5.64	1.02	6.57	10.3	8.72	8.95	10.2
AGAACGAGGGGACGCTGAGTTGATAGCAGAGTAG	-0.308	-0.353	-0.679	-0.522	-0.449	-0.232	0.607	0.0813	-0.0641	-0.258
TCGAGTAGGTTAGCGGCATTCAGAATGGCGTCGA	-0.731	-0.487	-0.848	-0.653	-1.3	0.0919	-0.173	0.409	0.448	0.475
TCTCGGAGGACACGAAGGTCAGAGCGTTCCAGAG	1.4	1.13	0.0459	0.874	-1.15	2.05	0.373	1.63	2.34	2.05
CCTACTGGGCCACGAAAGGTCATTAATTCAGTGA	3.16	4.95	4.76	4.24	0.358	4.48	4.47	4.57	1.99	3.83
CCGACTCGGGCATAAGGTTACCATAAGCCAGCCC	0.235	2.34	-0.549	0.615	-1.1	1.14	0.783	1.19	-0.332	0.652
ATAGGTAGGTTAAGGGTCATTCAGGTTGGTTCGC	5.35	5.02	3.31	4.83	2.47	5.86	9.73	8.69	8.35	9.51
AGAATGAGGTTACCGAAGATCAGGGAAACGCTTG	2.18	4.55	-0.477	2.19	-0.522	3.81	2.86	3.26	1.19	2.55
CCTTACGCGTCAAGGTTATAGCACGGGTGGTACG	0.452	0.749	0.096	0.771	0.153	1.14	0.691	-0.0885	-0.308	0.0411
TTACTAAGGTGAGCTGAGGTCGTTGATCCAACTC	2.26	1.54	-0.344	1.04	-0.663	1.97	0.363	1.26	0.174	0.711
AGAATGAGGTTATCCGTAGATCAGGGAAGAAAGT	2.59	2.06	-0.212	1.57	-0.253	3.44	1.63	2.05	0.418	1.32
CCTAGGAGGCCAATCTGGGTCACTCAAGGCTTGA	1.29	2.42	-0.439	1.35	-1.2	3.35	2.59	2.49	0.067	1.85
TGAATGAGGTTAAAGATCAGGGATCGTGGCGTCG	2.72	2.32	-0.45	1.43	0.3	4.23	5.54	6.39	4.69	6.83
ATCTCTGGGTAACAAGTTCAGTGAAAGAGAGGAC	0.503	0.668	0.353	0.819	0.98	1.7	1.62	1.83	0.953	1.5
CCTACTGGGCCATTCAGAGGTCAGTGATCATATG	0.991	1.94	2.35	1.78	-0.442	2.54	1.47	1.99	0.391	1.29
ATCGAAAGGTCGAAGGTGAGTAAACCCACCCGAA	4.69	3.83	0.284	3.05	0.315	4.88	4.96	5.19	1.91	4.14
TCGAGTAGGTTCGTCGGGGCATTCAGCCAACATA	0.282	0.37	-0.315	0.726	-0.765	0.757	-0.436	0.394	0.955	0.64
ATCGAAAGGTCGACGAGGTGAGTATACACCGTTT	4.62	3.32	-0.0538	2.73	0.533	4.52	2.85	3.18	1.02	2.34
GCAGACAGGTGAAACGCAGGTAGCTCAGGGTGGC	-0.298	-0.318	-0.974	-0.61	-1.08	0.412	0.213	-0.178	-0.645	-0.382
ATATGTAGGTTAAATCCGGGTCATTCAGGCTATG	2.83	5.17	3.32	3.47	1.09	4.96	5.84	5.44	2.91	4.84
GGAACGAGGGCAGAGTTGATAGCATCTGTCGACG	-0.283	-0.148	-0.653	-0.244	-0.788	2.39	4.04	5.15	3.38	4.85
CGTCCAAGGACAAGGTCAGTGAAAGAGACTCGAA	1.56	1.45	-0.433	1.46	-0.506	2.39	0.883	1.23	-0.0239	0.648
ATCTCTAGGTAACCAAGTTCAGTGATTGCCGAAC	0.358	0.717	0.794	0.577	0.713	1	0.254	0.803	0.204	0.579
